Laboratory results from PubChem BioAssay (NCI).
The panel holds about 83,000 compounds, 20% with a hit somewhere; the sample as a whole holds those more often.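 Testing used 96-well plates and a 48-hour single-concentration exposure. Example: -40 means 40% of the starting cells died.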 Calls of active or inactive are those of the source. The calls were made as follows: active = growth percent below 10; inactive = the rest.

Tests used:
Assay in all cases: NCI-60 one-dose screen, 48 h (100 = growth as untreated, 0 = no growth, -100 = all killed)
SK-MEL-2 melanoma = conditions: 10 µM unless noted
SN12C renal = conditions: 10 µM unless noted
UO-31 renal = conditions: 10 µM unless noted
ACHN renal = conditions: 10 µM unless noted
A498 renal = conditions: 10 µM
HL-60(TB) leukemia = conditions: 10 µM unless noted
CCRF-CEM leukemia = conditions: 10 µM unless noted
TK-10 renal = conditions: 10 µM unless noted
CAKI-1 renal = conditions: 10 µM unless noted
EKVX NSCLC = conditions: 10 µM unless noted

Measured: growth

ClCCN(CCCl)c1ccc(OCc2ccccc2)cc1
inactive: SK-MEL-2 melanoma 114% | SN12C renal 30.8% | UO-31 renal 38.6% | ACHN renal 17.7% | A498 renal 68.9% | HL-60(TB) leukemia 10.6% | CCRF-CEM leukemia 14.4%

O=C1C2CCC1C(N1CCCC1)CC2 (stereo not given)
inactive: SK-MEL-2 melanoma 103% | UO-31 renal 87.5% | TK-10 renal 97.8% | ACHN renal 102% | CAKI-1 renal 97.7% | A498 renal 92.2% | HL-60(TB) leukemia 97.2% | CCRF-CEM leukemia 94.3%

CC12CCC3C(CCC4Cc5[nH]c6ccccc6c5CC43C)C1CCC2O (stereo not given)
inactive: SK-MEL-2 melanoma 67.2% | UO-31 renal 56.9% | TK-10 renal 57.3% | ACHN renal 48.3% | CAKI-1 renal 45.1% | A498 renal 31.8%
active: HL-60(TB) leukemia -32.9% | CCRF-CEM leukemia 8.61%

NC1CC2CCCCC2CC1(O)c1ccccc1 (stereo not given)
inactive: SK-MEL-2 melanoma 100% | UO-31 renal 83.9% | TK-10 renal 96.6% | ACHN renal 104% | CAKI-1 renal 107% | A498 renal 89.8% | HL-60(TB) leukemia 91.1% | CCRF-CEM leukemia 96%

C#Cc1ccc2c(c1)C(c1ccccc1)=NCC(=O)N2C
inactive: SK-MEL-2 melanoma 25.5% | UO-31 renal 67.8% | TK-10 renal 66.1% | ACHN renal 52% | CAKI-1 renal 51.3% | A498 renal 26.7% | CCRF-CEM leukemia 48.9%
active: HL-60(TB) leukemia 1.49%

CC(=O)[O][Hg][c]1c(N)c(C)cc(C)c1F
active: HL-60(TB) leukemia -12.7% | CCRF-CEM leukemia -6.01%
inactive: SK-MEL-2 melanoma 11.6% | UO-31 renal 35.1% | TK-10 renal 97.4% | ACHN renal 62.9% | CAKI-1 renal 45.8% | A498 renal 101%

C[C@@H]1C[C@@]2(C)[C@@H](CC[C@@H]3[C@@H]2CC[C@]2(C)C(=O)CC[C@@H]32)CC1=O
inactive: EKVX NSCLC 86.5% | SN12C renal 103% | UO-31 renal 96.3% | TK-10 renal 94% | ACHN renal 103% | A498 renal 71.9% | CCRF-CEM leukemia 83.7%
active: CAKI-1 renal -30.7%

CCNc1nc(Cl)nc(NCC)n1
inactive: EKVX NSCLC 86.5% | SN12C renal 102% | UO-31 renal 77.1% | TK-10 renal 116% | ACHN renal 102% | CAKI-1 renal 77.3% | A498 renal 95.8% | HL-60(TB) leukemia 98.4% | CCRF-CEM leukemia 96.8%

COc1ccc2c(c1)c(-c1nc(-c3cn(C)c4ncccc34)cs1)cn2CCN1CCOCC1
active: UO-31 renal 3.02%
inactive: SK-MEL-2 melanoma 56% | TK-10 renal 49.4% | ACHN renal 32.1% | A498 renal 76.1% | HL-60(TB) leukemia 31.3% | CCRF-CEM leukemia 31.1%

COC(=O)CCC1=C(C)c2cc3[n-]c(cc4nc(cc5[n-]c(cc1n2)c(CCC(=O)OC)c5C)C=C4C)cc3C.[Cd+2]
inactive: EKVX NSCLC 62.2% | SN12C renal 71.2% | UO-31 renal 71.7% | TK-10 renal 33.4% | ACHN renal 67.9% | CAKI-1 renal 63.3% | A498 renal 34.4%

COc1cc([N+](=O)[O-])c2nc(C)ccc2c1[N+](=O)[O-]
inactive: EKVX NSCLC 112% | SN12C renal 89% | UO-31 renal 74.9% | TK-10 renal 122% | ACHN renal 89.5% | CAKI-1 renal 104% | A498 renal 121% | CCRF-CEM leukemia 91.3%

C=CC[PH+](c1ccccc1)c1ccccc1.C=CC[PH+](c1ccccc1)c1ccccc1.[Cl][Pt][Cl]
inactive: EKVX NSCLC 50.8% | SN12C renal 30.6% | UO-31 renal 31.5% | TK-10 renal 73.7% | ACHN renal 35.9% | CAKI-1 renal 77.9% | A498 renal 99%
active: HL-60(TB) leukemia -19.4% | CCRF-CEM leukemia 3.7%

C/C1=C/C(=O)O[C@@H]2C[C@@H](CC[C@H](C)/C=C\C=C\CC1)O[C@@](O)([C@@H]1CSC(=O)N1CO)C2
inactive: SN12C renal 47.8% | ACHN renal 10.6% | HL-60(TB) leukemia 28.2% | CCRF-CEM leukemia 11.1%
active: EKVX NSCLC 6.56% | UO-31 renal -83.5% | TK-10 renal -39.1% | CAKI-1 renal -48.3% | A498 renal -46.2%

C=C1C(=O)O[C@H]2[C@H]1CC/C(COC(=O)C(=O)c1cn(Cc3ccccc3)c3ccccc13)=C\CC[C@@]1(C)O[C@@H]21
inactive: A498 renal 52.4%
active: EKVX NSCLC -40.7% | SN12C renal -70.3% | UO-31 renal -91.3% | TK-10 renal -62.2% | ACHN renal -61.5% | CAKI-1 renal -34.6% | HL-60(TB) leukemia -26.6% | CCRF-CEM leukemia -30.6%

CCOC(=O)[C@@H](C)C[C@H](Cc1ccccc1)NC(=O)c1nc([C@@H](C[C@H](C(C)C)N(C)C(=O)[C@@H](NC(=O)[C@H]2CCCCN2C)C(C)C)OC(C)=O)sc1CCOCc1ccccc1
inactive: EKVX NSCLC 10.8%
active: SN12C renal -58.9% | UO-31 renal -56.3% | TK-10 renal -6.54% | ACHN renal -22% | CAKI-1 renal -23.5% | HL-60(TB) leukemia -62.9% | CCRF-CEM leukemia 0.263%

C[C@]12CC[C@H]3[C@@H](CC4SC(N)=NC45C/C(=N/NC(N)=O)CC[C@]35C)[C@@H]1CCC2=O (stereo not given in full)
active: EKVX NSCLC -4.54% | CCRF-CEM leukemia -5.86%
inactive: SN12C renal 18.1% | UO-31 renal 85.8% | TK-10 renal 49.2% | ACHN renal 32.4% | CAKI-1 renal 63% | A498 renal 91.6%

CO[C@H]1CC[C@@]2(C)C(=CC[C@@H]3[C@@H]2CC[C@]2(C)C(=O)C(=O)C[C@@H]32)C1
inactive: SK-MEL-2 melanoma 128% | UO-31 renal 86.9% | TK-10 renal 117% | ACHN renal 102% | CAKI-1 renal 93% | A498 renal 82.1% | HL-60(TB) leukemia 141% | CCRF-CEM leukemia 95.3%

O=C(CN1CCN(C(=O)c2ccco2)CC1)Nc1ccc(Cl)cc1C(=O)c1ccccc1Cl
inactive: EKVX NSCLC 94.3% | SN12C renal 105% | UO-31 renal 35.3% | TK-10 renal 132% | ACHN renal 81.3% | CAKI-1 renal 91.7% | A498 renal 83.8% | HL-60(TB) leukemia 49.4% | CCRF-CEM leukemia 163%

CC[C@H](C)[C@@H]1OC(=O)C(C)(C)[C@H](O)[C@H](Cc2ccccc2)OC(=O)[C@H](C(C)C)OC(=O)[C@@H](NC(=O)c2cccc(NC=O)c2O)[C@@H](C)OC1=O
inactive: SK-MEL-2 melanoma 36.2% | UO-31 renal 47.3% | TK-10 renal 49.8% | ACHN renal 46.4% | CAKI-1 renal 38.7% | A498 renal 67.2% | HL-60(TB) leukemia 60% | CCRF-CEM leukemia 36.7%

COc1cc(/C=C/[N+](=O)[O-])c([N+](=O)[O-])cc1OC
active: UO-31 renal -49.5% | TK-10 renal -18.3% | ACHN renal -46.4% | CAKI-1 renal -50% | HL-60(TB) leukemia -7.54% | CCRF-CEM leukemia 5.8%
inactive: EKVX NSCLC 65.9% | SN12C renal 22% | A498 renal 109%

Cn1cc(C2=C(c3cn(C4CCN(Cc5ccccn5)CC4)c4ccccc34)C(=O)NC2=O)c2ccccc21
inactive: EKVX NSCLC 83.4% | SN12C renal 81.1% | UO-31 renal 48.4% | TK-10 renal 56.3% | ACHN renal 63.8% | CAKI-1 renal 50.8% | A498 renal 88.1% | HL-60(TB) leukemia 39.8% | CCRF-CEM leukemia 112%

CCC1(C(C)C)C(=O)NC(=S)NC1=O
inactive: SN12C renal 103% | UO-31 renal 97.4% | TK-10 renal 107% | ACHN renal 98.5% | CAKI-1 renal 99.8% | A498 renal 92.8% | HL-60(TB) leukemia 102% | CCRF-CEM leukemia 97.3%

CC(=O)O[C@H]1CC[C@@]2(C)C(=CC[C@H]3[C@@H]4C[C@@H](N5CC5)[C@H](C(C)=O)[C@@]4(C)CC[C@@H]32)C1
inactive: SN12C renal 88.9% | UO-31 renal 104% | TK-10 renal 105% | ACHN renal 83.1% | CAKI-1 renal 89.3% | A498 renal 98.7% | HL-60(TB) leukemia 92.4% | CCRF-CEM leukemia 78%

O=C(Nc1ccc([As]=[As]c2ccc(NC(=O)c3ccccc3)cc2)cc1)c1ccccc1 (stereo not given)
active: EKVX NSCLC -69.1% | UO-31 renal -96.7% | TK-10 renal -98.4% | ACHN renal -92.4% | CAKI-1 renal -80.2% | A498 renal -97.5%

COC(=O)[C@@H](C)C[C@H](Cc1ccc(F)cc1)NC(=O)c1csc([C@@H](C[C@H](C(C)C)N(C)C(=O)[C@@H](NC(=O)[C@H]2CCCCN2C)C2CC2)OC(C)=O)n1
inactive: EKVX NSCLC 43.2% | SN12C renal 31.6% | UO-31 renal 55.8% | TK-10 renal 72.4% | ACHN renal 34% | CCRF-CEM leukemia 12.6%
active: A498 renal 9.1% | HL-60(TB) leukemia -35.1%

CCOC(=O)[C@@H](C)C[C@H](Cc1ccccc1)NC(=O)c1csc([C@@H](C[C@H](C(C)C)N(C)C(=O)[C@@H](NC(=O)[C@H]2CCCCN2C)C(C)(C)C)OC(C)=O)n1
inactive: EKVX NSCLC 31.5% | SN12C renal 13.3% | UO-31 renal 20.6% | TK-10 renal 49.2% | ACHN renal 17.1%
active: A498 renal -11.4% | HL-60(TB) leukemia -33.2% | CCRF-CEM leukemia 1.8%

Cn1cc(C=O)c2nccnc21
inactive: EKVX NSCLC 96.9% | UO-31 renal 106% | TK-10 renal 94.8% | ACHN renal 109% | CAKI-1 renal 91.4% | HL-60(TB) leukemia 107% | CCRF-CEM leukemia 102%

COC(=O)[C@@H](C)C[C@H](Cc1ccccc1)NC(=O)c1csc([C@@H](C[C@H](C(C)C)N(C)C(=O)[C@@H](NC(=O)[C@H]2CCCCN2C)C2CCCCC2)OC(C)=O)n1
active: A498 renal -10.2% | HL-60(TB) leukemia -51.9% | CCRF-CEM leukemia 0.645%
inactive: EKVX NSCLC 25% | SN12C renal 12.6% | UO-31 renal 31.7% | ACHN renal 11.4% | CAKI-1 renal 14.5%

COC(=O)[C@@]1(O)C[C@H]2O[C@]1(C)n1c3ccccc3c3c4c(c5c6ccccc6n2c5c31)C(=O)NC4
active: SN12C renal -47.2% | UO-31 renal -57.9% | TK-10 renal -86.3% | ACHN renal -27.3% | CAKI-1 renal -97.5% | A498 renal -96.6% | HL-60(TB) leukemia -44.5% | CCRF-CEM leukemia 0.604%

O=C(Nc1ccc(Cl)cc1)Nc1nccs1
active: A498 renal 8.26% | HL-60(TB) leukemia -18.6% | CCRF-CEM leukemia 6.31%
inactive: SN12C renal 50.4% | UO-31 renal 40.3% | ACHN renal 54.4% | CAKI-1 renal 22.6%
